Compound activity as filed in PubChem BioAssay.
Many of the other results were omitted from the sample, so hits are more common in it than they were.
HTT-AS promoter – activates huntingtin-antisense promoter activity; HEK293 HTT-AS promoter firefly luciferase reporter, 24 h; response scale: percent change from vehicle, -100% = no light; Potency, µM (top dose mostly 57.5 µM), usual class: activators; hit rate 0.24% among 48,000; AID 1508624; note: nearly all actives have a fitted effect of over 55% in size
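HEK293 luciferase promoter-reporter cells (2,500/well) plated 24 h, then compounds added at up to 57.5 uM final for 24 h at 37 °C. Firefly luminescence by Dual-Glo, normalized to vehicle (0%) and zero RLU (-100%).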
B2AR arrestin ag – beta-arrestin recruitment by human beta2-adrenergic receptor ligands. 44,000 tested, under 10 active. P07550. Potency, µM (top dose mostly 46.1 µM), usual class: activators. HTLA Tango cells, beta-arrestin recruitment, luciferase luminescence, 18 h
Target sequence (P07550 whole entry, looked up): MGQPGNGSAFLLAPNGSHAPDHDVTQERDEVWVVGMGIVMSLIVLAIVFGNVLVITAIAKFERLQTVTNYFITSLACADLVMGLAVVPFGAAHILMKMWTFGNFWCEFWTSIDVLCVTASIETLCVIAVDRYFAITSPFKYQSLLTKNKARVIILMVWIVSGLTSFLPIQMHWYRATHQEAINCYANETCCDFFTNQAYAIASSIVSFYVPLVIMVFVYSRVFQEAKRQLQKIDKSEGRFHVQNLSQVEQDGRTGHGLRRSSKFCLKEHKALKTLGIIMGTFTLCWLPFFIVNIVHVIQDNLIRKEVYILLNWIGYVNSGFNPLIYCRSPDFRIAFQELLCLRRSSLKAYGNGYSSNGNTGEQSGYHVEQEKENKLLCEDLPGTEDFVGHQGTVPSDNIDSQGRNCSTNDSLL
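Luminescence read-out: arrestin recruitment to recombinant beta2-AR releases tTA, inducing luciferase. Cells exposed 18 hr at 37 degrees C to up to 46 microM compound; %Activity from corrected signal, concentration-response curves classified by r2, magnitude and efficacy.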
NTMT1 inh – NTMT1 methyltransferase inhibition; Q9BV86; NTMT1 MTase-Glo SAH luminescence, purified enzyme; Potency, µM (titrated, usually from 114 µM), actives largely listed as inhibitors; hit rate 2.5% among 59,000; AID 1645870; note: nearly all actives have a fitted effect of over 65% in size
GALK inhibitor – inhibitors of human galactokinase (GALK); recombinant GALK, Kinase-Glo ATP luminescence, 1 h; Potency, µM (highest dose often 57.5 µM), usual class: inhibitors; 44,000 tested, under 10 active
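Human GALK (5 nM) was incubated with 35 uM ATP and 100 uM galactose in 20 mM HEPES pH 8.0 with MgCl2, NaCl, DTT and BSA for 1 h at room temperature. Remaining ATP was measured by Kinase-Glo Plus luminescence.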
HTT promoter inh – inhibitors of huntingtin promoter activity. HEK293 HTT promoter firefly luciferase reporter, 24 h. hit rate 0.93% among 48,000. Potency, µM (titrated, usually from 57.5 µM), most hits filed as inhibitors; note: nearly all actives have a fitted effect of over 50% in size
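HEK293 cells carrying firefly luciferase reporters were seeded at 2,500 per well in Opti-MEM and cultured for 24 h. They were then treated with compounds at up to 57.5 uM final for 24 h at 37 degrees C before Dual-Glo luminescence readout.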
TSG101-PTAP inh – blocks PTAP binding to human TSG101, validation; Fluorescence polarization, FITC-PTAP peptide/Tsg101, 20 min; Potency, µM (top dose mostly 115 µM), hits mostly inhibitors; Q99816; 44,000 tested, under 10 active
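The Tsg101 binding domain, at 10 uM final, is mixed with compound and a FITC peptide bearing the PTAP motif (50 nM final). After 20 min at r.t., polarization is measured; actives defined by CRC class, efficacy cut-off 60% inhibition.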
A number is an active result; . = inactive; ? = inconclusive; / = no result shown; ! = not confirmed by another sample; [ ] = remark or other dose. Calls come from the whole dose curve; as a rule, active = well fitted curve in the direction sought with a large enough effect; inconclusive = small, poorly fitted or top-dose-only effect, or another doubt; inactive = no such curve, though single readings can be large; an effect the other way counts as inactive or inconclusive.

SMILES | HTT-AS promoter | B2AR arrestin ag | NTMT1 inh | GALK inhibitor | HTT promoter inh | TSG101-PTAP inh
Cc1oc(-c2ccccc2F)nc1CS(=O)(=O)CC(=O)N1CCN(c2ccc(Cl)cc2)CC1 | . | . | ? | . | 28µM | .
O=C(CNS(=O)(=O)c1cccs1)N1CCN(c2cccc(C(F)(F)F)c2)CC1 | . | . | . | . | ? | .
CN(C)CCC[C@@]1(c2ccc(F)cc2)OCc2cc(C#N)ccc21 | . | / | 25µM | / | . | /
Cc1ccc(NS(=O)(=O)c2cc3c(cc2NCC(C)(C)O)NC(=O)CC3)cc1C | / | / | . | / | / | /
CCc1cccc(CC)c1NC(=O)c1nn(C)c2c1CCc1cnc(Nc3ccc(C(=O)NC4CCN(C)CC4)cc3OC(F)(F)F)nc1-2 | / | / | . | / | / | /
O=C1CCCC2=C1C(c1[nH]ncc1Cl)N=C(Nc1nccs1)N2 (stereo not given) | / | / | . | / | / | /
COc1ccc(/C=C/C(=O)O[C@@H]2[C@@H](O)[C@H](C)O[C@@H](OC3C4C=COC(O[C@@H]5O[C@H](CO)[C@@H](O)[C@H](O)[C@H]5O)C4C4(CO)OC34)[C@@H]2O)cc1OC (stereo not given in full) | / | / | .[12.6 µM] | / | / | /
Cc1nc2c(-c3ccccc3)c(C)[nH]n2c(=O)c1Cc1ccc(Br)cc1 | . | . | ? | . | 13µM | .
Cc1ccc(CNC(=O)Nc2cc(C(=O)NCc3ccc(C(C)C)cc3)ccc2N2CCCC2)cc1 | . | . | . | . | ? | .
O=C1C(c2c(O)[nH]c3ccccc23)=Nc2ccccc21 | . | / | . | / | . | /
O=C(Nc1noc2ccccc12)c1cccc(Cl)c1Cl | ? | . | . | . | . | .
CC(C)(C)C1CCc2nc(NC(=O)c3cccc(Cl)c3)sc2C1 (stereo not given) | . | . | . | . | 0.35µM | .
O=[N+]([O-])c1cccc(CNc2ccc(S(=O)(=O)Nc3nccs3)cc2)c1O | / | / | . | / | / | /
COc1cc2c(Nc3ccc(Cl)c(Cl)c3F)ncnc2cc1OCC1C[C@@H]2CN(C)C[C@H]2C1 | . | / | 24µM | / | ? | /
O=C(NCCCN1CCCCC1)c1cc(Sc2ccc(Cl)cc2)nc2ccccc12 | . | . | 89µM | . | . | .
CNC[C@H](O)c1ccc(O)c(O)c1 | . | / | 55µM! | / | . | /
CCCCCCCCCCCCCCCC[N+](C)(C)Cc1ccccc1 | . | / | 22µM | / | . | /
CC(=O)c1c(C)cc(O)cc1O[C@@H]1O[C@H](CO)[C@@H](O)[C@H](O)[C@H]1O | / | / | . | / | / | /
Cc1noc(C)c1S(=O)(=O)N1CCC(C(=O)N2CCN(c3ccccc3)CC2)CC1 | . | . | . | . | . | .
CO[C@@H]1[C@@H](O)[C@H](O)[C@@H](n2c3c(Cl)cccc3c3c4c(c5c6cccc(Cl)c6[nH]c5c32)C(=O)NC4=O)O[C@H]1CO | / | / | . | / | / | /
COc1cc(C2CC(=O)N(Cc3cccc(F)c3)c3ccccc3S2)cc(OC)c1OC (stereo not given) | . | . | . | . | 20µM | .
O=C(Nc1ccc2nc(SCC(=O)N3CCCC3)sc2c1)c1ccc(Br)cc1 | . | . | . | . | . | .
CCOc1ccccc1CN1CCc2nc(N3CCN(c4ccccc4F)CC3)ncc2C1 | . | . | . | . | 14µM | .
COc1cccc(C(=O)c2c(N)c(-c3nc(-c4ccccc4)cs3)c3ccccn23)c1 | . | . | . | . | . | .
N#Cc1nc(Nc2cc(F)cc(F)c2)c2ncn(CCN3CCCC3)c2n1 | / | / | . | / | / | /
SMILES | HTT-AS promoter | B2AR arrestin ag | NTMT1 inh | GALK inhibitor | HTT promoter inh | TSG101-PTAP inh
COc1cc2ncnc(Nc3cccc(Cl)c3)c2cc1OC | . | / | 25µM | / | . | /
Cc1ccc(/C=C/c2onc(C)c2S(=O)(=O)N2CCC(C(=O)N3CCC(N(C)C(C)C)CC3)CC2)cc1 | . | . | 79µM | . | . | .
COc1ccc(C(=O)NCC(c2cccnc2)N2CCN(c3ccccc3)CC2)cc1 (stereo not given) | . | . | . | . | ? | .
CC(C)(C)C1CCc2nc(NC(=O)COc3ccccc3[N+](=O)[O-])sc2C1 (stereo not given) | . | . | . | . | 4.5µM | .
COc1cc(C(=O)NC2CCN(C)CC2)ccc1Nc1ncc2c(n1)N(C1CCCC1)CC(F)(F)C(=O)N2C | / | / | 28µM | / | / | /
O=C(c1cn(Cc2cncn2Cc2ccc(Br)cc2)cc1-c1cccc2ccccc12)N1CCOCC1 | / | / | . | / | / | /
